In PubChem BioAssay (Tox21):
Inconclusive results are not listed. Where a call stands in place of a potency, no number is given. A number with no mark means an inactive call. Active and inactive are the calls of the source. The call rests on the fitted dose curve.

Test: qHTS assay to identify small molecule agonists of the AP-1 signaling pathway - cell viability counter screen (AID 1159525); further: nearly all actives have a fitted effect of over 55% in size
Details: ME-180 (cervical carcinoma) AP-1-bla cells viability, ATP luminescence, 5 h; series mostly up to 76.8 µM
Source text: National Center for Advancing Translational Sciences [NCATS]
NIH Chemical Genomics Center [NCGC]
U.S. Environmental Protection Agency [EPA]
National Institutes of Environmental Health Sciences [NIEHS]
National Toxicology Program [NTP]
U.S. Food and Drug Administration [FDA]
Activator protein-1 (AP-1), a transcription factor, plays an important role in tumor genesis by regulating genes involved in cell proliferation, differentiation, apoptosis, and angiogenesis. AP-1 activity is induced by a complex network of signaling pathways that involves extracellular signals, such as growth factors. The AP-1 protein complex formed from c-Fos and c-Jun binding to the AP-1 response element results in transcriptional activation of genes containing such elements within their promoter.
Low molecular weight molecules have been discovered and developed to modulate various components of these signaling pathways, for example, MAP kinase inhibitors. However, many points of pathway modulation remain untested due to the lack of chemical probes making this signaling locus of general interest.
Using a beta-lactamase reporter-gene under control of the AP-1 response element, a cell-based assay [CellSensor(TM) AP-1-bla ME-180 developed by Invitrogen Corp.] was used to measure EGF-induced signaling. The Tox21 10K library compounds were measured for their ability to positively modulate the action of EC50 EGF on reporter gene activity. Compounds were screened in a 15-pt titration series in 1536-well format. The cytotoxicity of the Tox21 compound library against this cell line was tested in parallel by measuring the intra cellular ATP content in the same wells.
Tox21 Assay Protocol Summary:
2500 cells/5uL in Opti-MEM medium containing 0.5% dialyzed FBS, 0.1 mM NEAA, 1 mM sodium pyruvate and 10 mM HEPES was dispensed into 1536-well black wall/clear bottom plates using a Multidrop dispenser and cells were cultured at 37 degrees Celsius overnight. Next day 23 nL of compounds dissolved in DMSO, positive controls or DMSO were delivered to each well using a pin tool. The plates were incubated at 37 degrees Celsius for 5 hours. 1 uL of LiveBLAzerTM B/G FRET substrate (Solution A+B+C+D) was added to each well using a Flying Reagent Dispenser. After incubated at room temperature for 2.5 hours the plates were measured on an EnVision plate reader at Excitation 405nm, Emission1=460nm and Emission 2=530nm. The %Activity was determined from the ratio of 460nm/530nm.
After the plates were read for Beta-Lactamase assay on Envision; 3 ul Cell Titer Glo (Promega) was added to measure the cytotoxicity and the plates were then incubated at RT in dark for 30 min. The luminescence was read on ViewLux (Perkin Elmer, Shelton, CT) using 6 sec exposure. ViewLux data was expressed as relative luminescence units.
For primary data analysis, raw plate reads for each titration point were first normalized relative to […] EGF control (100%) and DMSO only wells (basal, 0%).
For primary data analysis for viability assay, raw plate reads for each titration point were first normalized Tetra n-octyl ammonium bromide control (-100%) and DMSO (control, 100%).
Potency means the concentration at half of the fitted maximal effect.

SMILES	Potency	viability change, negative = cytotoxic
O=C1CCC(=O)N1	inactive	–
O=C(O)CN(CCCN(CC(=O)O)CC(=O)O)CC(=O)O	–	-3.53% [at 15.8 µM]
C=C1CC[C@H]2O[C@]2(C)CC[C@@H]2[C@@H]1CC2(C)C	inactive	–
Cc1ccc2nc(-c3ccc(N)cc3)sc2c1S(=O)(=O)O	inactive	–
COc1cc(C(C)C)ccc1C	–	8.58% [at 15.8 µM]
O=C1OCc2ccccc21	inactive	–
C=C(C)CCO	inactive	–
NC(=O)c1ccccc1Cl	inactive	–
CCOC(=O)OC(=O)OCC	inactive	–
CCOc1nc(F)cc2nc(S(=O)(=O)Nc3c(Cl)cccc3C(=O)OC)nn12	inactive	–
CC1(C)[C@H](C(=O)OCc2cccc(Oc3ccccc3)c2)[C@@H]1C=C(Cl)Cl	inactive	–
CCCOC(=O)c1ccc(O)cc1	inactive	–
Brc1cc(Br)cc(Br)c1	inactive	–
O=S(=O)(c1ccc(OCc2ccccc2)cc1)c1ccccc1O	inactive	–
CC1(C)[C@H]2CC[C@]1(C)C(=O)C2	inactive	–
CCN(CC)c1ccc(C=O)c(O)c1	inactive	–
CCC1(C)C(=O)N(Cl)C(=O)N1Cl (stereo not given)	inactive	–
O=c1cc[nH]cc1	inactive	–
CCn1c2ccccc2c2ccccc21	inactive	–
CCCCCCCCc1ccc(Nc2ccc(CCCCCCCC)cc2)cc1	inactive	–

SMILES	Potency	viability change, negative = cytotoxic
CN[C@H]1CC[C@@H](c2ccc(Cl)c(Cl)c2)c2ccc(S(N)(=O)=O)cc21	inactive	–
NC(=O)C1CO1 (stereo not given)	inactive	–
COc1cc2ncnc(Nc3cccc(Cl)c3)c2cc1OC	–	-9.86% [at 15.8 µM]
[Cl][Eu]([Cl])[Cl]	inactive	–
CCc1cccc(CC)c1	inactive	–
C=C(C)C1CCC(C)CC1O (stereo not given)	inactive	–
CC(=O)CC(N)=O	inactive	–
O=C1CCCCCCCCCCCCCC1	inactive	–
Cc1c(Cl)c(=O)oc2cc(O)ccc12	inactive	–
CN(C[C@@H](CC[N+]12CCC(C3CCCCC3)(CC1)CC2)c1ccc(Cl)c(Cl)c1)C(=O)c1cc(C(F)(F)F)cc(C(F)(F)F)c1	43.6 µM (active)	–
CC(Cc1ccc(O)c(O)c1)C(C)Cc1ccc(O)c(O)c1 (stereo not given)	inactive	–
CCC(O)CO (stereo not given)	inactive	–
O=C(CCN1CCC(c2ccccc2)C1)c1ccc2c(c1)OCCO2 (stereo not given)	inactive	–
C=CCc1cc(S(=O)(=O)c2ccc(O)c(CC=C)c2)ccc1O	inactive	–
CCCCCCCCOC(=O)c1cc(O)c(O)c(O)c1	54.9 µM (active)	–
CC(=O)[C@]1(O)Cc2c(O)c3c(c(O)c2[C@@H](O[C@H]2C[C@H](N)[C@H](O)[C@H](C)O2)C1)C(=O)c1ccccc1C3=O	inactive	–
O=C1OC(=O)c2cc(-c3ccc4c(c3)C(=O)OC4=O)ccc21	inactive	–
CCCCCN=C(N)N/N=C/c1c[nH]c2ccc(OC)cc12	23.9 µM (active)	–
CCOC=C(C(=O)OCC)C(=O)OCC	inactive	–
CCNc1nc(NC(C)(C)C)nc(OC)n1	inactive	–
